# Entries with a potency or affinity are not part of this list. Values without a mark were called inactive. No rule for the calls is given here.
# Assay: HepG2 cell cytotoxicity, cytotoxicity control, set 4 (AID 504910)
# Details: series mostly up to 50 µM; viability: at the top concentration
row,SMILES,viability
1,Cc1cc(=O)[nH]c(=S)[nH]1,99.8%
2,Cn1c(SCC(=O)NC2CCCCC2)nc2ccccc2c1=O,94%
3,CCOC1OC(=O)C(Cl)=C1Nc1ccccc1C (stereo not given),96.8%
4,O=C(CSc1nc2ccccc2c(=O)[nH]1)NC1CCCC1,98%
5,Nc1cc(=O)[nH]c(SCC(=O)NC2CCCCC2)n1,95.5%
6,CCSc1nc(C)c(C)c(=O)[nH]1,96.9%
7,CCC(Sc1nc2ccccc2c(=O)[nH]1)C(=O)Nc1cccc(OC)c1 (stereo not given),98.7%
8,COc1cccc(NC(=O)CSc2nc3c(c(=O)[nH]2)CCC3)c1,91.2%
9,COC(=O)C(C)Oc1ccc(Cc2ncc(C(F)(F)F)cc2Cl)cc1 (stereo not given),89.4%
10,Cc1cnc(SCC(=O)NC2CCCCC2)[nH]c1=O,97.8%
11,Cc1cc(Br)ccc1NC(=O)c1cnc(N2CCN(c3ccccn3)CC2)c2ccccc12,81.3%
12,CC(C)CCNC(=O)CSc1nc2c(c(=O)[nH]1)CCC2,98.9%
13,CN(C(=O)CSc1nc2ccccc2c(=O)[nH]1)C1CCCCC1,96.2%
14,CN(C)C(=O)CSc1nc2ccccc2c(=O)[nH]1,95.8%
15,CC1CCN(C(=O)CSc2nc3ccccc3c(=O)[nH]2)CC1,89.3%
16,CC[C@@H](CO)NCCN[C@@H](CC)CO,99%
17,Cc1nc(SCC(=O)NCCC(C)C)[nH]c(=O)c1C,92%
18,Cc1cccc(/C=C/C(=O)c2ccc([N+](=O)[O-])o2)c1,90.5%
19,Cc1cc(C)n2nc(N)c(N=Nc3ccccc3)c2n1,91.5%
20,Cc1ccc(NC(=O)CSc2nc3ccccc3c(=O)[nH]2)cc1Cl,91.9%
21,NC(=O)CSc1nc2ccccc2c(=O)[nH]1,98%
22,CN[C@@H]1[C@H](O[C@H]2[C@H](O[C@H]3[C@H](O)[C@@H](O)[C@H](N=C(N)N)[C@@H](O)[C@@H]3N=C(N)N)O[C@@H](C)[C@]2(O)C=O)O[C@@H](CO)[C@H](O)[C@H]1O,97%
23,Cc1nc(SCc2ccccc2Cl)[nH]c(=O)c1C,96.9%
24,Cc1nc(SCC(=O)N(C)c2ccccc2)[nH]c(=O)c1C,94%
25,CC(C)CCNC(=O)CSc1nc2ccccc2c(=O)[nH]1,95.6%
26,Cc1c[nH]c(=S)[nH]c1=O,96.7%
27,CC(Sc1nc2ccccc2c(=O)[nH]1)C(=O)NC1CCCCC1 (stereo not given),86.3%
28,NC(=O)c1cnccn1,97.8%
29,O=C(CSc1nc2ccccc2c(=O)[nH]1)NC1CCCCC1,95.5%
30,CC(C)NC(=O)CSc1nc2ccccc2c(=O)[nH]1,91%

# Source: PubChem BioAssay AID504910 (Southern Research Specialized Biocontainment Screening …, 2011)
